# Results filed as inconclusive are left out. Entries that show only a call come without a potency. Values without a mark were called inactive. Active and inactive are the calls of the source. Unless noted, calls come from the whole dose curve; as a rule, active = well fitted curve in the direction sought with a large enough effect in the repeat runs; inconclusive = weak or mixed curves; inactive = no such curve, though single readings can be large; an effect the other way counts as inactive or inconclusive.
# Tests used:
# [1] = qHTS assay to identify aromatase inhibitors - cell viability counter screen (AID 743084);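 note: cells stimulated with testosterone during compound exposure; nearly all actives have a fitted effect of over 55% in size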
# [2] = target: Aryl hydrocarbon receptor (Homo sapiens) (UniProt P35869); assay: qHTS assay to identify small molecule that activate the aryl hydrocarbon receptor (AhR) signaling pathway (AID 743085);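 note: HG2L7.5c1 human HepG2 liver cells with stably integrated DRE-driven firefly reporter; series mostly up to about 70 µM; nearly all actives have a fitted effect of over 15% in size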
# Sequence of Aryl hydrocarbon receptor (Homo sapiens) (P35869 whole entry, looked up): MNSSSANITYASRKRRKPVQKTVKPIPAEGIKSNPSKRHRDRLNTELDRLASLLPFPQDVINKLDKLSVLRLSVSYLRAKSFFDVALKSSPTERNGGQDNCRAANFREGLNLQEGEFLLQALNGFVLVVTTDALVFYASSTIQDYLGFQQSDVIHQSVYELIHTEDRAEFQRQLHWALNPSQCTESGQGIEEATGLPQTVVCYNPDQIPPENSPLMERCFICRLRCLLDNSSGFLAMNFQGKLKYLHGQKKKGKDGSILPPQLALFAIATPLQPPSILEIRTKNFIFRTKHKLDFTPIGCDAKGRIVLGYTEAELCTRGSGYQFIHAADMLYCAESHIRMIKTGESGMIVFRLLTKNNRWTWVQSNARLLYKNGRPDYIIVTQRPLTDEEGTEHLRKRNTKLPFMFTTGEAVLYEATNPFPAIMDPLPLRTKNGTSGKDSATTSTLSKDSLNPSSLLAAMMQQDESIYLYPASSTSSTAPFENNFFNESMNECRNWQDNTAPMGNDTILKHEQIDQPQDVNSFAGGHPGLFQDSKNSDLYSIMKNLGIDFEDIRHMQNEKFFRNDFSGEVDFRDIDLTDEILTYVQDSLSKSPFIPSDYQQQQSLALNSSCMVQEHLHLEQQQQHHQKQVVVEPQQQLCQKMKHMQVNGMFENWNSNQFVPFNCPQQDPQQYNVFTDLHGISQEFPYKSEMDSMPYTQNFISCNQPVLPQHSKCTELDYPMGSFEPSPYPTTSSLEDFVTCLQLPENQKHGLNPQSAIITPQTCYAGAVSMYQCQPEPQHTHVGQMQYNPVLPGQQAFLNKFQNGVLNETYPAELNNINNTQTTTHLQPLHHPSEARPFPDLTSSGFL
# Procedure, shortened: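 HepG2 cells (HG2L7.5c1) stably carrying a firefly luciferase reporter driven by 20 dioxin responsive elements were exposed to compound for 24 h at 37C after a 5 h settling period; luminescence rise (ONE-Glo) indicated activation.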
# [3] = qHTS assay to identify small molecule that activate the aryl hydrocarbon receptor (AhR) signaling pathway - cell viability counter screen (AID 743086);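 note: HepG2 liver cells carrying the AhR DRE luciferase reporter; series mostly up to about 70 µM; nearly all actives have a fitted effect of over 45% in size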
# Procedure, shortened: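 Cytotoxicity counter screen: CellTiter-Fluor signal (30 min, 37 C) in 4000 HepG2 cells/well carrying the DRE-luciferase reporter, following 24 h compound exposure at 37 C.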
# [4] = target: Peroxisome proliferator-activated receptor gamma (Homo sapiens) (UniProt P37231); assay: qHTS assay to identify small molecule agonists of the peroxisome proliferator-activated receptor gamma (PPARg) signaling pathway (AID 743094; active = well fitted activation curve with a large enough effect in the signal ratio in the repeat runs, not every such curve was filed as active; the % refers to the signal ratio)
# Sequence of Peroxisome proliferator-activated receptor gamma (Homo sapiens) (P37231 whole entry, looked up): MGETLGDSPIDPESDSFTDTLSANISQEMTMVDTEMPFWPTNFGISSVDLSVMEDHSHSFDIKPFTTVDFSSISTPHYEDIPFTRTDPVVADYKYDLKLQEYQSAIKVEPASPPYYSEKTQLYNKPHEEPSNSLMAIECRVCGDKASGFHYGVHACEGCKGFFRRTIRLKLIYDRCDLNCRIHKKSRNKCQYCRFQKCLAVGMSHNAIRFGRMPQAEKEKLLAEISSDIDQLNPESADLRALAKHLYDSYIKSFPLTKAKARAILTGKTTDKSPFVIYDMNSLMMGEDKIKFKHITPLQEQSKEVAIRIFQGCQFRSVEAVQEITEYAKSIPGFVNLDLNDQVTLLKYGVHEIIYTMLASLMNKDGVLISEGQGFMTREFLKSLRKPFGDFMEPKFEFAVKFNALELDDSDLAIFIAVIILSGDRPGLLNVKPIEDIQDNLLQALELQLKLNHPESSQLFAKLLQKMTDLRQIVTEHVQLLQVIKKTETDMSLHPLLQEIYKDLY
# Procedure, shortened: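 Cell-based bla reporter, HEK293H background, PPARg-driven UAS. Pre-incubation 5 h, 37C, 5% CO2. Compound 17 h, 37C. Substrate 1 h RT; fluorescence.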
# [5] = target: Peroxisome proliferator-activated receptor gamma (Homo sapiens) (UniProt P37231); assay: qHTS assay to identify small molecule antagonists of the peroxisome proliferator-activated receptor gamma (PPARg) signaling pathway (AID 743191; calls by dose curve; note: series mostly up to about 63 µM; nearly all actives have a fitted effect of over 30% in size)
# Procedure, shortened: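 Beta-lactamase reporter under UAS control in HEK293H PPARg-bla cells; compound treatment 17 h at 37C. Read-out: fluorescence intensity after 1 h room-temperature incubation with LiveBLAzer B/G FRET substrate.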
# [6] = qHTS assay to identify small molecule antagonists of the peroxisome proliferator-activated receptor gamma (PPARg) signaling pathway - cell viability counter screen (AID 743194); note: nearly all actives have a fitted effect of over 55% in size
# Procedure, shortened: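 Viability was measured as CellTiter-Glo luminescence in GeneBLAzer PPARg UAS-bla HEK293H cells. These cells had been exposed 17 h at 37 C to compounds together with rosiglitazone at 50 nM final, with the beta-lactamase readout taken in the same wells.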
# [7] = qHTS assay for small molecule activators of the heat shock response signaling pathway - cell viability counter screen (AID 743209); note: nearly all actives have a fitted effect of over 50% in size
# Procedure, shortened: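 Same-well multiplex: after 2.5 h room-temperature incubation with LiveBLAzer B/G substrate and fluorescence reading, CellTiter-Glo reagent was added to HSE-bla HeLa cells that had received compound for 5 h at 37 C; luminescence read after 30 min.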
# [8] = qHTS assay for small molecule activators of the heat shock response signaling pathway (AID 743210; active = well fitted activation curve with a large enough effect in the signal ratio in the repeat runs, with a control signal flat, not every such curve was filed as active; the % refers to the signal ratio; note: series mostly up to about 63 µM)
# Procedure, shortened: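 Compound exposure lasted 5 h at 37 C in HeLa cells carrying a heat-shock-element-driven beta-lactamase reporter. Read-out: fluorescence intensity after 2.5 h room-temperature loading with LiveBLAzer B/G FRET substrate.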
# [9] = qHTS assay to identify small molecule agonists of the peroxisome proliferator-activated receptor delta (PPARd) signaling pathway - cell viability counter screen (AID 743211); note: nearly all actives have a fitted effect of over 55% in size; note: potency is the fitted concentration of half-maximal effect
# Procedure, shortened: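 PPARd-bla HEK293H cells (UAS-beta-lactamase reporter) were treated with compounds for 17 h at 37 C. Viability was then read in the same wells by CellTiter-Glo luminescence after 30 min at room temperature.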
# [10] = target: Peroxisome proliferator-activated receptor delta (Homo sapiens) (UniProt Q03181); assay: qHTS assay to identify small molecule agonists of the peroxisome proliferator-activated receptor delta (PPARd) signaling pathway (AID 743212; calls by dose curve)
# Sequence of Peroxisome proliferator-activated receptor delta (Homo sapiens) (Q03181 whole entry, looked up): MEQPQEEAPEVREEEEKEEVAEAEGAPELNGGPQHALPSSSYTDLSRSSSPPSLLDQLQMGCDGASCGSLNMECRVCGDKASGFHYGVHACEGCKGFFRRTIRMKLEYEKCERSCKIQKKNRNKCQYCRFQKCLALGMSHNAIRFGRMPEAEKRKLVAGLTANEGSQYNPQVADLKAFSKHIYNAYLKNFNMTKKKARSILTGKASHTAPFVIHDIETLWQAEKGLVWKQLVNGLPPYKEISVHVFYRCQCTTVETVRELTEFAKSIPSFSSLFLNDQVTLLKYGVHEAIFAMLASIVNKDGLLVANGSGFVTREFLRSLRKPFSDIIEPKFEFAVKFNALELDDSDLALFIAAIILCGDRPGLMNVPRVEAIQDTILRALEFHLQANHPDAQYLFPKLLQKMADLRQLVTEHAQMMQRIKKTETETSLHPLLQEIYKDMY
# Procedure, shortened: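 Beta-lactamase reporter readout: a ratiometric FRET signal from the LiveBLAzer substrate after 2 h at room temperature. Compound exposure at 37 °C in PPARδ-bla HEK293H cells driven by an upstream activator sequence.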
# [11] = qHTS assay to identify small molecule antagonists of the peroxisome proliferator-activated receptor delta (PPARd) signaling pathway - cell viability counter screen (AID 743213); note: nearly all actives have a fitted effect of over 50% in size
# Procedure, shortened: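 Agonist-stimulated (L165041, 300 nM final) HEK293H PPARd UAS-bla cells are exposed to compounds for 17 h at 37 C, and ATP-based luminescence (CellTiter-Glo) from the same wells reports cytotoxicity.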
# [12] = qHTS assay to identify small molecule agonists of the farnesoid-X-receptor (FXR) signaling pathway - cell viability counter screen (AID 743218); note: nearly all actives have a fitted effect of over 45% in size
# Procedure, shortened: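 Readout: CellTiter-Glo luminescence, 30 min RT, multiplexed after the FXR-bla FRET reading. HEK 293T FXR-UAS-bla cells received compound 5 h post-plating and were incubated 16 h at 37 C.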
# [13] = qHTS assay to identify small molecule antagonists of the farnesoid-X-receptor (FXR) signaling pathway - cell viability counter screen (AID 743221; active = well fitted cell-killing curve with a large enough effect in the repeat runs, not every such curve was filed as active; note: nearly all actives have a fitted effect of over 50% in size)
# Procedure, shortened: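 FXR-UAS-bla HEK 293T cells were treated with test compounds plus chenodeoxycholic acid (50 uM final) for 16 h at 37 C. Cell viability in the same wells was then read as CellTiter-Glo luminescence after 30 min at room temperature.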
# [14] = target: Vitamin D3 receptor (Homo sapiens) (UniProt P11473); assay: qHTS assay to identify small molecule agonists of the vitamin D receptor (VDR) signaling pathway (AID 743222; calls by dose curve)
# Sequence of Vitamin D3 receptor (Homo sapiens) (P11473 whole entry, looked up): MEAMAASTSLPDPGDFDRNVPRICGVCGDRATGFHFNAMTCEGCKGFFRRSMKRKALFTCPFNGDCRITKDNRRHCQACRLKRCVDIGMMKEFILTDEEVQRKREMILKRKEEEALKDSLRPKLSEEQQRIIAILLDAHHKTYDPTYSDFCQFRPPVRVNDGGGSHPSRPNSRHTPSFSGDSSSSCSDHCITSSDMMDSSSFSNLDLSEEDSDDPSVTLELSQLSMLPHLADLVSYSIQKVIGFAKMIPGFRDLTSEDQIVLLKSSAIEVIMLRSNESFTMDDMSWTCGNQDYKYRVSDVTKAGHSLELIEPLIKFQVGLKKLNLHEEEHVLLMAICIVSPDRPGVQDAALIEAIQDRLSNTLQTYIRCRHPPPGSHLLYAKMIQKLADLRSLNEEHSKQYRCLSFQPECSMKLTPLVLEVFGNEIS
# Procedure, shortened: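 Following 4 h attachment at 37C, VDR-bla cells (2,000 per well) received DMSO-dissolved compounds or controls. After 16 h incubation, LiveBLAzer B/G FRET substrate was added and fluorescence read 2 h later at room temperature.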
# [15] = target: Vitamin D3 receptor (Homo sapiens) (UniProt P11473); assay: qHTS assay to identify small molecule antagonists of the vitamin D receptor (VDR) signaling pathway (AID 743223; active = well fitted inhibition curve with a large enough effect in the signal ratio in the repeat runs, not every such curve was filed as active; the % refers to the signal ratio)
# Procedure, shortened: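 VDR-bla cells were plated, incubated 4 h at 37C, then given compound and 1alpha,25-dihydroxyvitamin D3 (3 nM final). After 16 h at 37C, LiveBLAzer B/G FRET substrate was added for 2 h at room temperature and fluorescence read.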
# [16] = target: Bile acid receptor (Homo sapiens) (UniProt Q96RI1); assay: qHTS assay to identify small molecule antagonists of the farnesoid-X-receptor (FXR) signaling pathway (AID 743217; active = well fitted inhibition curve with a large enough effect in the signal ratio in the repeat runs, not every such curve was filed as active; the % refers to the signal ratio)
# Sequence of Bile acid receptor (Homo sapiens) (Q96RI1 whole entry, looked up): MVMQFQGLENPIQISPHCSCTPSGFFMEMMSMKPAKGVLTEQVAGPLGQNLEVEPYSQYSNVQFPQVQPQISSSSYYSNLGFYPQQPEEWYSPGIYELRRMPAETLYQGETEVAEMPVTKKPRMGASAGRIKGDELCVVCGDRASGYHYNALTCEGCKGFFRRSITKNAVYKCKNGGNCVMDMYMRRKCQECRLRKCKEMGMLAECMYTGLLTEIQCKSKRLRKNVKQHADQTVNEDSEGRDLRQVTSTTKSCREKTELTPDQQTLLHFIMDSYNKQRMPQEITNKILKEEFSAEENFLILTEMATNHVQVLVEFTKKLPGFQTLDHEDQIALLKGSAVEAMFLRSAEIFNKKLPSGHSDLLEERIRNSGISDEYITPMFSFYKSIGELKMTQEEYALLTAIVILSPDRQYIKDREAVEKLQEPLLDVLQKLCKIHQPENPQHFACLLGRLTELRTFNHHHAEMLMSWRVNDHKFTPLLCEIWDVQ
# Procedure, shortened: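 FRET fluorescence after 2 h room-temperature LiveBLAzer loading gives the readout. Prior step: FXR-bla HEK 293T cells, seeded and incubated 5 h, received test compounds plus 50 uM final CDCA for 16 h at 37 °C.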
# [17] = target: Bile acid receptor (Homo sapiens) (UniProt Q96RI1); assay: qHTS assay to identify small molecule agonists of the farnesoid-X-receptor (FXR) signaling pathway (AID 743220; active = well fitted activation curve with a large enough effect in the signal ratio in the repeat runs, not every such curve was filed as active; the % refers to the signal ratio)
# Procedure, shortened: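 FXR-UAS-bla HEK 293T cells carrying a UAS-driven beta-lactamase reporter were plated for 5 h at 37C/5% CO2, then exposed to DMSO-dissolved Tox21 10K compounds for 16 h at 37C. A LiveBLAzer B/G FRET substrate was loaded for 2 h at room temperature before fluorescence reading.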
# [18] = qHTS assay for small molecule agonists of the antioxidant response element (ARE) signaling pathway (AID 743202; active = well fitted activation curve with a large enough effect in the signal ratio in the repeat runs, not every such curve was filed as active; the % refers to the signal ratio)
# Procedure, shortened: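 After 16 hours of compound treatment at 37 C, HepG2 cells with a stably integrated ARE-driven beta-lactamase reporter were loaded 2 hours at room temperature with LiveBLAzer B/G FRET substrate and fluorescence intensity measured.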
# [19] = qHTS assay for small molecule agonists of the antioxidant response element (ARE) signaling pathway - cell viability counter screen (AID 743203; calls by dose curve; note: nearly all actives have a fitted effect of over 55% in size)
# Procedure, shortened: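 Measured in the same wells as the beta-lactamase ARE reporter, this read-out is CellTiter-Glo luminescence from HepG2 ARE-bla cells given compounds for 16 hrs.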
# [20] = target: Peroxisome proliferator-activated receptor delta (Homo sapiens) (UniProt Q03181); assay: qHTS assay to identify small molecule antagonists of the peroxisome proliferator-activated receptor delta (PPARd) signaling pathway (AID 743215; active = well fitted inhibition curve with a large enough effect in the signal ratio in the repeat runs, not every such curve was filed as active; the % refers to the signal ratio; note: series mostly up to about 62 µM)
# Procedure, shortened: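 Fluorescence from cleaved LiveBLAzer B/G FRET substrate (2 h, room temperature) reports PPARd-driven beta-lactamase in HEK293H UAS-bla cells. Cells had been treated 17 h at 37 C with compound plus 300 nM final L165041.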
smiles,measurement,setting,value
CCOC(=O)c1ccccc1OC,Potency,[1],inactive
same,Potency,[2],inactive
same,Potency,[3],inactive
same,Potency,[4],inactive
same,Potency,[5],inactive
same,Potency,[6],inactive
same,Potency,[7],inactive
same,Potency,[8],inactive
same,Potency,[9],inactive
same,Potency,[10],inactive
same,Potency,[11],inactive
same,Potency,[12],inactive
same,Potency,[13],inactive
same,outcome,[14],inactive
same,outcome,[15],inactive
CCCCCCCCCCCC[N+](C)(C)CC(=O)[O-],Potency,[1],inactive
same,Potency,[2],inactive
same,Potency,[3],inactive
same,Potency,[4],inactive
same,Potency,[5],inactive
same,Potency,[6],inactive
same,Potency,[7],inactive
same,Potency,[8],inactive
same,Potency,[9],15.5 µM (active)
same,Potency,[10],inactive
same,Potency,[16],inactive
same,Potency,[17],inactive
same,outcome,[14],inactive
same,outcome,[15],inactive
CN1C(=O)CC(C)(c2ccccc2)C1=O (centres undefined),Potency,[1],inactive
same,Potency,[2],inactive
same,Potency,[3],inactive
same,Potency,[4],inactive
same,Potency,[5],inactive
same,Potency,[6],inactive
same,Potency,[18],inactive
same,Potency,[19],inactive
same,Potency,[7],inactive
same,Potency,[9],inactive
same,Potency,[10],inactive
same,Potency,[11],inactive
same,Potency,[12],inactive
same,Potency,[13],inactive
same,outcome,[14],inactive
same,outcome,[15],inactive
CC(C)OCC1CO1 (centres undefined),Potency,[1],inactive
same,Potency,[2],inactive
same,Potency,[3],inactive
same,Potency,[4],inactive
same,Potency,[5],inactive
same,Potency,[6],inactive
same,Potency,[18],inactive
same,Potency,[19],inactive
same,Potency,[9],inactive
same,Potency,[10],inactive
same,Potency,[11],inactive
same,Potency,[20],inactive
same,Potency,[12],inactive
same,Potency,[17],inactive
same,Potency,[13],inactive
same,outcome,[14],inactive
same,outcome,[15],inactive
CCCCN(CCCC)CCCOC(=O)c1ccc(N)cc1,Potency,[1],inactive
same,Potency,[2],inactive
same,Potency,[3],inactive
same,Potency,[4],inactive
same,Potency,[5],inactive
same,Potency,[6],inactive
same,Potency,[18],inactive
same,Potency,[19],inactive
same,Potency,[7],inactive
same,Potency,[9],inactive
same,Potency,[16],inactive
same,Potency,[13],inactive
CCCOC(=O)c1ccc(C(=O)OCCC)nc1,Potency,[1],inactive
same,Potency,[2],inactive
same,Potency,[3],inactive
same,Potency,[4],inactive
same,Potency,[5],inactive
same,Potency,[18],inactive
same,Potency,[19],inactive
same,Potency,[7],inactive
same,Potency,[8],inactive
same,Potency,[9],inactive
same,Potency,[10],inactive
same,Potency,[11],inactive
same,Potency,[17],inactive
CC1CN(c2cc3c(cc2F)c(=O)c(C(=O)O)cn3-c2ccc(F)cc2F)CCN1 (centres undefined),Potency,[1],inactive
same,Potency,[2],inactive
same,Potency,[3],inactive
same,Potency,[4],inactive
same,"ratio activity, negative = inhibition",[5],15.7% [at 5.95 µM]
same,"activity change, negative = cytotoxicity",[6],5.03% [at 5.95 µM]
same,activation,[18],0.815% [at 8.36 µM]
same,"activity change, negative = cytotoxicity",[7],-28.5% [at 5.95 µM]
same,activation,[8],0.895% [at 5.95 µM]
same,"activity change, negative = cytotoxicity",[9],-0.433% [at 5.95 µM]
same,activation,[10],3.73% [at 5.95 µM]
same,"ratio activity, negative = inhibition",[20],1.55% [at 6.26 µM]
same,"viability change, negative = cytotoxic",[12],19.1% [at 5.95 µM]
same,"activity change, negative = cytotoxicity",[13],-0.0684% [at 5.95 µM]
same,activation,[14],5.04% [at 6.01 µM]
same,"activity change, negative = inhibition",[15],0.481% [at 6.95 µM]
CC(=O)Nc1ccc(N)cc1,Potency,[1],inactive
same,Potency,[2],inactive
same,Potency,[3],inactive
same,Potency,[4],inactive
same,Potency,[5],inactive
same,Potency,[6],inactive
same,Potency,[9],inactive
same,Potency,[10],inactive
same,Potency,[12],inactive
same,Potency,[17],inactive
same,Potency,[13],inactive

# From PubChem BioAssay (Tox21)
